Compounds without any hit were thinned out: in the full panel of roughly 79,000, 15% have a hit. Activity calls are given as the source filed them. Rule as the data show it: active = growth inhibition above about 70%; inactive = the rest.
What was measured:
[1] = NCI Yeast Anticancer Drug Screen. Data for the rad52 strain (AID 147);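 also: 0% = growth of vehicle-treated control cultures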; details: S. cerevisiae rad52 mutant growth inhibition, stronger effect = higher value
In short: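 DNA repair-defective yeast; compound exposure; growth scored against vehicle controls.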

[2] = NCI Yeast Anticancer Drug Screen. Data for the wt1 strain (AID 149);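 also: 0% = growth of vehicle-treated wt1 cultures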; details: S. cerevisiae wt1 strain (SPY 50644) growth inhibition, stronger effect = higher value
In short: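 Vehicle-normalised growth inhibition; strain wt1; compound exposure.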

[3] = NCI Yeast Anticancer Drug Screen. Data for the rad50EPP+ strain (AID 151);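 also: 0% = growth of vehicle-treated control cultures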; details: S. cerevisiae rad50 mutant strain, stronger effect = higher value
In short: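 rad50EPP+ yeast treated with test compounds. Readout: growth vs vehicle control.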

[4] = NCI Yeast Anticancer Drug Screen. Data for the mgt1 strain (AID 153); details: S. cerevisiae mgt1 mutant growth inhibition, stronger effect = higher value
In short: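 Growth inhibition relative to vehicle controls was scored for the mgt1 yeast strain after compound exposure.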

[5] = NCI Yeast Anticancer Drug Screen. Data for the rad50 strain (AID 155);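 also: 0% = growth of vehicle-only cultures of the same strain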; details: S. cerevisiae rad50 strain growth inhibition, stronger effect = higher value
In short: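 A DNA repair-deficient yeast mutant serves as the test organism; compound-induced growth inhibition is calculated against vehicle-treated cells.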

[6] = NCI Yeast Anticancer Drug Screen. Data for the mec2-1 strain (AID 157); details: S. cerevisiae mec2-1 strain, stronger effect = higher value
In short: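 Growth inhibition is read against vehicle-treated controls after compound exposure of the mec2-1 yeast strain, which is defective in DNA damage repair or cell cycle control.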

[7] = NCI Yeast Anticancer Drug Screen. Data for the rad14 strain (AID 159);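 also: 0% = growth of vehicle-treated control cultures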; details: S. cerevisiae rad14 strain growth inhibition, stronger effect = higher value
In short: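 Vehicle-treated cultures served as the baseline for growth inhibition of a DNA repair-mutant yeast strain exposed to each compound.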

[8] = NCI Yeast Anticancer Drug Screen. Data for the sgs1 mgt1 strain (AID 161);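 also: 0% = growth of cultures given vehicle only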; details: S. cerevisiae sgs1 mgt1 strain, stronger effect = higher value
In short: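 Percent growth inhibition was derived by comparing compound-exposed mutant yeast with vehicle-exposed cultures. The strain carries alterations in DNA damage repair.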

[9] = NCI Yeast Anticancer Drug Screen. Data for the CLN2oe strain (AID 163);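 also: 0% = growth of vehicle-only control cultures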; details: S. cerevisiae CLN2oe strain, stronger effect = higher value
In short: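 Compound-treated yeast; growth vs vehicle ctrl = % inhibition. Genetically altered strain (cell-cycle control).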

[10] = NCI Yeast Anticancer Drug Screen. Data for the cln2 rad14 strain (AID 165);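 also: 0% = growth equal to vehicle treated cultures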; details: S. cerevisiae cln2 rad14 strain, stronger effect = higher value
In short: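 Growth inhibition, relative to vehicle-treated controls, is the read-out. The test organism is a yeast strain with defined genetic alterations, cln2 rad14.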

[11] = NCI Yeast Anticancer Drug Screen. Data for the bub3 strain (AID 167); details: S. cerevisiae bub3 mutant strain, stronger effect = higher value
In short: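 Inhibition values come from growth of compound-treated mutant yeast normalised to vehicle-treated controls.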

[12] = NCI Yeast Anticancer Drug Screen. Data for the wt2 strain (AID 169);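 also: 0% = growth of vehicle-treated yeast cultures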; details: S. cerevisiae wt2 strain growth inhibition, stronger effect = higher value
In short: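 Compound exposure of yeast; growth compared with vehicle controls; inhibition reported.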

[13] = NCI Yeast Anticancer Drug Screen. Data for the mlh1 strain (AID 171);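 also: 0% = growth of vehicle-treated control cultures of the same strain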; details: S. cerevisiae mlh1 strain growth inhibition, stronger effect = higher value
In short: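 Compounds are applied to a genetically altered yeast strain, and its growth is compared with that of vehicle-treated cultures to give percent inhibition.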

[14] = NCI Yeast Anticancer Drug Screen. Data for the sgs1 strain (AID 173);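 also: 0% = growth of vehicle-only control cultures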; details: S. cerevisiae sgs1 mutant, stronger effect = higher value
In short: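 Compounds applied to genetically altered yeast; growth compared with vehicle-treated cultures to give % inhibition.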

[15] = NCI Yeast Anticancer Drug Screen. Data for the mlh1 rad18 strain (AID 175); details: S. cerevisiae mlh1 rad18 strain growth inhibition, stronger effect = higher value
In short: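 Cells of a genetically altered yeast strain, deficient in DNA damage repair, were treated with compound. Their growth was then compared with that of vehicle-treated cultures to give inhibition.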

[16] = NCI Yeast Anticancer Drug Screen. Data for the rad18 strain (AID 177); details: S. cerevisiae rad18 mutant growth inhibition, stronger effect = higher value
In short: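 Compounds are applied to a repair-deficient yeast strain, and growth is compared with that of vehicle-treated cultures to give percent inhibition.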

[17] = at 5.0 µM (retest, dose inferred, filed as 0.5)
[18] = at 50.0 µM (retest, dose inferred, filed as 5.0)

Measured: growth inhibition

COc1ccc2c3c1OC(C)C31CC(=O)CCC1CC2 (stereo unspecified)
inactive: [1]; at 1.2 µM -4% | [1]; at 3.7 µM -1% | [1]; at 11.0 µM 4% | [1]; at 33.0 µM 2% | [1]; at 100.0 µM 15% | [2]; at 1.2 µM -3% | [2]; at 3.7 µM -4% | [2]; at 11.0 µM -5% | [2]; at 33.0 µM -5% | [2]; at 100.0 µM -3% | [3]; at 1.2 µM -5% | [3]; at 3.7 µM 1% | [3]; at 11.0 µM 6% | [3]; at 33.0 µM -1% | [3]; at 100.0 µM 4% | [4]; at 1.2 µM -8% | [4]; at 3.7 µM -5% | [4]; at 11.0 µM -4% | [4]; at 33.0 µM -2% | [4]; at 100.0 µM -1% | [5]; at 1.2 µM -2% | [5]; at 3.7 µM 1% | [5]; [17] 13% | [5]; at 11.0 µM 3% | [5]; at 33.0 µM 4% | [5]; [18] 23% | [5]; at 50.0 µM 7.25% | [5]; at 100.0 µM 13% | [6]; at 1.2 µM -4% | [6]; at 3.7 µM -2% | [6]; [17] -15% | [6]; at 11.0 µM -3% | [6]; at 33.0 µM -3% | [6]; [18] 2% | [6]; at 50.0 µM 14.7% | [6]; at 100.0 µM -2% | [7]; at 1.2 µM -2% | [7]; at 3.7 µM 1% | [7]; at 11.0 µM 2% | [7]; at 33.0 µM 1% | [7]; at 100.0 µM 7% | [8]; [17] 14% | [8]; [18] 25% | [8]; at 50.0 µM 8.45% | [9]; at 1.2 µM -2% | [9]; at 3.7 µM -8% | [9]; at 11.0 µM 1% | [9]; at 33.0 µM -1% | [9]; at 100.0 µM 8% | [10]; [17] 14% | [10]; [18] 9% | [10]; at 50.0 µM 5.05% | [11]; at 1.2 µM -5% | [11]; at 3.7 µM -3% | [11]; [17] 8% | [11]; at 11.0 µM -5% | [11]; at 33.0 µM 0% | [11]; [18] 34% | [11]; at 50.0 µM 10.9% | [11]; at 100.0 µM 8% | [12]; at 1.2 µM -8% | [12]; at 3.7 µM -9% | [12]; at 11.0 µM -7% | [12]; at 33.0 µM -7% | [12]; at 100.0 µM -11% | [13]; at 1.2 µM -6% | [13]; at 3.7 µM -2% | [13]; at 11.0 µM -3% | [13]; at 33.0 µM -4% | [13]; at 100.0 µM 1% | [14]; at 1.2 µM -1% | [14]; at 3.7 µM -6% | [14]; at 11.0 µM -8% | [14]; at 33.0 µM 9% | [14]; at 100.0 µM 9% | [15]; [17] 12% | [15]; [18] 51% | [15]; at 50.0 µM -0.75% | [16]; at 1.2 µM -7% | [16]; at 3.7 µM -1% | [16]; at 11.0 µM 3% | [16]; at 33.0 µM 0% | [16]; at 100.0 µM 25%

CCC(/C=C/c1ccccc1)=N\Nc1ccc(Cl)cc1
inactive: [1]; at 1.2 µM -1% | [1]; at 3.7 µM 2% | [1]; at 11.0 µM -1% | [2]; at 1.2 µM 0% | [2]; at 3.7 µM -2% | [2]; at 11.0 µM -6% | [2]; at 33.0 µM 48% | [3]; at 1.2 µM 4% | [3]; at 3.7 µM 9% | [3]; at 11.0 µM 19% | [3]; at 33.0 µM 17% | [3]; at 100.0 µM 19% | [4]; at 1.2 µM -4% | [4]; at 3.7 µM 4% | [4]; at 11.0 µM 7% | [4]; at 33.0 µM 5% | [4]; at 100.0 µM 50% | [5]; at 1.2 µM 3% | [5]; at 3.7 µM 9% | [5]; [17] 2% | [5]; at 11.0 µM 12% | [6]; at 1.2 µM 0% | [6]; at 3.7 µM 5% | [6]; [17] -3% | [6]; at 11.0 µM 9% | [6]; at 33.0 µM 6% | [6]; at 100.0 µM 52% | [7]; at 1.2 µM 0% | [7]; at 3.7 µM 0% | [7]; at 11.0 µM 3% | [7]; at 33.0 µM 0% | [8]; [17] 2% | [9]; at 1.2 µM -1% | [9]; at 3.7 µM 1% | [9]; at 11.0 µM 8% | [9]; at 33.0 µM 8% | [9]; at 100.0 µM 48% | [10]; [17] 5% | [10]; [18] 38% | [11]; at 1.2 µM -2% | [11]; at 3.7 µM 2% | [11]; [17] 3% | [11]; at 11.0 µM 5% | [11]; at 33.0 µM 32% | [11]; at 100.0 µM 51% | [12]; at 1.2 µM -4% | [12]; at 3.7 µM -9% | [12]; at 11.0 µM -4% | [13]; at 1.2 µM -2% | [13]; at 3.7 µM 4% | [13]; at 11.0 µM 4% | [13]; at 33.0 µM 2% | [13]; at 100.0 µM 52% | [14]; at 1.2 µM -3% | [14]; at 3.7 µM -4% | [14]; at 11.0 µM -1% | [15]; [17] 7% | [16]; at 1.2 µM -3% | [16]; at 3.7 µM 1% | [16]; at 11.0 µM 3%
active: [1]; at 33.0 µM 86% | [1]; at 100.0 µM 93% | [2]; at 100.0 µM 93% | [5]; at 33.0 µM 77% | [5]; [18] 83% | [5]; at 50.0 µM 97.6% | [5]; at 100.0 µM 93% | [6]; [18] 80% | [6]; at 50.0 µM 85.5% | [7]; at 100.0 µM 76% | [8]; [18] 81% | [8]; at 50.0 µM 86.5% | [10]; at 50.0 µM 89.5% | [11]; [18] 86% | [11]; at 50.0 µM 97.8% | [12]; at 33.0 µM 80% | [12]; at 100.0 µM 94% | [14]; at 33.0 µM 77% | [14]; at 100.0 µM 95% | [15]; [18] 91% | [15]; at 50.0 µM 96% | [16]; at 33.0 µM 79% | [16]; at 100.0 µM 95%
